We go through 15 compounds from PubChem BioAssay AID1304 (The Scripps Research Institute Molecular Screening Center, 2008).

Out of some 220,000 compounds screened, about 800 (0.36%) were called active. Cut-off read from the data, not from the text of the source: active = activation above about 33% (passing the limit was not always enough); inactive = the rest. This excerpt belongs to a sample that is enriched for actives.

Neuropeptide Y receptor type 1 (Homo sapiens), sequence (P25929 whole entry, looked up): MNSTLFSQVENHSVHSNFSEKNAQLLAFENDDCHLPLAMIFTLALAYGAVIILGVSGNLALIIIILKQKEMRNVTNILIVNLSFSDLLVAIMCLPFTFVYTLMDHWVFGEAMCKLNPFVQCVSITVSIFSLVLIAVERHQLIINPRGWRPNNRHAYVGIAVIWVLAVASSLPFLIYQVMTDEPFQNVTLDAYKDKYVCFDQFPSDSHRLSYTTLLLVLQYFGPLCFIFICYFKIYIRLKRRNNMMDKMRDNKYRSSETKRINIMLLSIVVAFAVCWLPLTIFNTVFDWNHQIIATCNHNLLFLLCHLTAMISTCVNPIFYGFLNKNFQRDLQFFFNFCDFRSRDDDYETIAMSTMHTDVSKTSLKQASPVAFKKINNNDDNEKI

This assay has as its target Neuropeptide Y receptor type 1 (Homo sapiens) (UniProt P25929). Nature of the assay: activation enhancers of human NPY-Y1 – cell-based, primary screen (AID 1304).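 Note: cells stimulated with NPY at EC10 then isoproterenol at EC100; 0% = low agonist plus stimulus and 100% = saturating agonist plus stimulus.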 As to conditions: NPY-Y1 expressing cells, potentiator/agonist activation; at 3.6 µM; hits give high values.
Turning to `Cc1nn(Cc2ccccc2Cl)c(Cl)c1C(=O)OC(C(=O)NC(N)=O)C(C)C` (stereo not given), the activation is 49.5% (active).

With `C/C=C/CC1(CC)C(=O)NC(=S)NC1=O`, the activation is 11.2% (inactive). As to `O=c1[nH]c(=O)n(Cc2ccccc2)c(O)c1/C=N/Nc1c(F)c(F)c(F)c(F)c1F`, the activation was -7.15% (inactive).

Take `CCN1CC2C3CCC(C)(O3)C2C1` (stereo not given): the activation is 11.9% (inactive). The same measure for `CC1(C)Cc2c(C#N)c(N3CCNCC3)nc(-c3ccco3)c2CS1`: 59.2% (active); for `CCC1(C)CC(CCNCc2ccc(N(C)C)cc2)(c2ccc(F)cc2)CCO1` (stereo not given): 16.3% (inactive); for `Cn1c(O)c(C(=Nc2ccc(F)cc2)c2ccccc2)c(=O)n(C)c1=O`: -6.6% (inactive).

Turning to `Fc1ccc(C2N3CCCN23)cc1` (stereo not given), the activation is -11.3% (inactive).

`CSc1nc2ccc(C)cc2c(=O)n1-c1cccnc1`: the activation is 1.29% (inactive). As for `Cc1cccc(NC(=O)OC2CN3CCC2CC3)c1` (stereo not given), the figure is 11.8% (inactive); as for `CCOP(=O)(OCC)C(NC(=O)c1ccc(OC)cc1)C(Cl)(Cl)Cl` (stereo not given), 4.01% (inactive). The same measure for `CCOc1cccc(=NC2CCCCC2)c2c(C)[nH]c(C)c12`: 11.4% (inactive). The same measure for `CNC(=O)Nc1ccc(C(O)(C(=O)OC)C(F)(F)F)cc1` (stereo not given): -6.66% (inactive). As for `CSC1=NP(=S)(SC)N(C)c2nc3n(c21)CCC3` (stereo not given), the activation was 42.8% (active). Regarding `CC(=O)Cc1ccc(OC(C)C)cc1`, the activation is 8.4% (inactive).
